Data taken from PubChem BioAssay (NCI).
The panel holds about 79,000 compounds, 15% with a hit somewhere; the sample as a whole holds those more often. Calls of active or inactive are those of the source. Rule as the data show it: active = growth inhibition above about 70%; inactive = the rest.

How the values were obtained:
[1] = NCI Yeast Anticancer Drug Screen. Data for the rad52 strain (AID 147);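 also: 0% = growth of vehicle-treated control cultures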; details: S. cerevisiae rad52 mutant growth inhibition, active compounds read high
Outline: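 Vehicle-treated cultures served as the reference for growth inhibition of compound-exposed yeast bearing a DNA repair mutation.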

[2] = NCI Yeast Anticancer Drug Screen. Data for the wt1 strain (AID 149);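 also: 0% = growth of vehicle-treated wt1 cultures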; details: S. cerevisiae wt1 strain (SPY 50644) growth inhibition, active compounds read high
Outline: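 Using yeast strain wt1, compound-induced growth inhibition was determined against vehicle-treated cultures.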

[3] = NCI Yeast Anticancer Drug Screen. Data for the rad50EPP+ strain (AID 151);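 also: 0% = growth of vehicle-treated control cultures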; details: S. cerevisiae rad50 mutant strain, active compounds read high
Outline: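 In this screen, rad50EPP+ yeast were exposed to compounds. Growth inhibition was scored against vehicle-treated controls.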

[4] = NCI Yeast Anticancer Drug Screen. Data for the mgt1 strain (AID 153); details: S. cerevisiae mgt1 mutant growth inhibition, active compounds read high
Outline: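 mgt1 strain exposed; growth vs vehicle control recorded as inhibition.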

[5] = NCI Yeast Anticancer Drug Screen. Data for the rad50 strain (AID 155);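 also: 0% = growth of vehicle-only cultures of the same strain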; details: S. cerevisiae rad50 strain growth inhibition, active compounds read high
Outline: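 Relative growth inhibition (compound vs vehicle) was measured in yeast with a defined repair-gene alteration.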

[6] = NCI Yeast Anticancer Drug Screen. Data for the mec2-1 strain (AID 157); details: S. cerevisiae mec2-1 strain, active compounds read high
Outline: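 Vehicle-treated cultures served as reference for growth inhibition of compound-exposed mec2-1 yeast.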

[7] = NCI Yeast Anticancer Drug Screen. Data for the rad14 strain (AID 159);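 also: 0% = growth of vehicle-treated control cultures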; details: S. cerevisiae rad14 strain growth inhibition, active compounds read high
Outline: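 Screen for anticancer potential: a yeast strain altered in DNA damage repair is grown with compound, and reduced growth is quantified against vehicle controls.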

[8] = NCI Yeast Anticancer Drug Screen. Data for the sgs1 mgt1 strain (AID 161);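 also: 0% = growth of cultures given vehicle only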; details: S. cerevisiae sgs1 mgt1 strain, active compounds read high
Outline: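 Genetically altered yeast, compound exposure, growth inhibition relative to vehicle.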

[9] = NCI Yeast Anticancer Drug Screen. Data for the CLN2oe strain (AID 163);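 also: 0% = growth of vehicle-only control cultures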; details: S. cerevisiae CLN2oe strain, active compounds read high
Outline: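 Inhibition relative to vehicle-treated yeast is reported. Cells: strain with genetic alteration in cell-cycle control, grown with compound.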

[10] = NCI Yeast Anticancer Drug Screen. Data for the cln2 rad14 strain (AID 165);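 also: 0% = growth equal to vehicle treated cultures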; details: S. cerevisiae cln2 rad14 strain, active compounds read high
Outline: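 Each compound was tested on cln2 rad14 yeast. Inhibition of growth was calculated against vehicle-exposed controls.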

[11] = NCI Yeast Anticancer Drug Screen. Data for the bub3 strain (AID 167); details: S. cerevisiae bub3 mutant strain, active compounds read high
Outline: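 Screening used yeast with an engineered genetic alteration affecting cell cycle control. Compound-exposed cultures were compared with vehicle cultures, and reduced growth was taken as inhibition.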

[12] = NCI Yeast Anticancer Drug Screen. Data for the wt2 strain (AID 169);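 also: 0% = growth of vehicle-treated yeast cultures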; details: S. cerevisiae wt2 strain growth inhibition, active compounds read high
Outline: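 Inhibition of yeast growth was determined after compound treatment, normalised to controls receiving only vehicle.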

[13] = NCI Yeast Anticancer Drug Screen. Data for the mlh1 strain (AID 171);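 also: 0% = growth of vehicle-treated control cultures of the same strain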; details: S. cerevisiae mlh1 strain growth inhibition, active compounds read high
Outline: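 Vehicle-normalised growth inhibition of a repair- or checkpoint-altered yeast strain following compound treatment.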

[14] = NCI Yeast Anticancer Drug Screen. Data for the sgs1 strain (AID 173);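 also: 0% = growth of vehicle-only control cultures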; details: S. cerevisiae sgs1 mutant, active compounds read high
Outline: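 Screen format: yeast with repair or checkpoint alterations, compound exposure, growth read relative to vehicle.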

[15] = NCI Yeast Anticancer Drug Screen. Data for the mlh1 rad18 strain (AID 175); details: S. cerevisiae mlh1 rad18 strain growth inhibition, active compounds read high
Outline: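 Vehicle-treated cultures served as the reference for growth inhibition in a yeast strain carrying DNA damage repair alterations exposed to each compound.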

[16] = NCI Yeast Anticancer Drug Screen. Data for the rad18 strain (AID 177); details: S. cerevisiae rad18 mutant growth inhibition, active compounds read high
Outline: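 Test articles were incubated with altered yeast defective in DNA damage repair. Results are given as inhibition of growth versus vehicle.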

[17] = at 5.0 µM (retest, dose inferred, filed as 0.5)
[18] = at 50.0 µM (retest, dose inferred, filed as 5.0)

Measured: growth inhibition

Cc1c2c(nc3ccccc13)C(=O)c1cccnc1C2=O
active: [1]; at 33.0 µM 75% | [1]; at 100.0 µM 94% | [2]; at 100.0 µM 81% | [3]; at 100.0 µM 92% | [4]; at 100.0 µM 78% | [5]; at 33.0 µM 78% | [5]; [18] 90% | [5]; at 50.0 µM 77.8% | [5]; at 100.0 µM 94% | [6]; [18] 90% | [6]; at 100.0 µM 83% | [7]; at 100.0 µM 81% | [8]; [18] 78% | [8]; at 50.0 µM 79.2% | [9]; at 100.0 µM 78% | [10]; [18] 72% | [11]; [18] 83% | [11]; at 50.0 µM 75.7% | [11]; at 100.0 µM 83% | [12]; at 100.0 µM 73% | [13]; at 100.0 µM 84% | [14]; at 100.0 µM 81% | [15]; [18] 90% | [15]; at 50.0 µM 84% | [16]; at 100.0 µM 90%
inactive: [1]; at 1.2 µM -10% | [1]; at 3.7 µM 0% | [1]; at 11.0 µM 9% | [2]; at 1.2 µM 2% | [2]; at 3.7 µM 9% | [2]; at 11.0 µM 6% | [2]; at 33.0 µM 17% | [3]; at 1.2 µM -6% | [3]; at 3.7 µM -11% | [3]; at 11.0 µM -2% | [3]; at 33.0 µM 45% | [4]; at 1.2 µM 1% | [4]; at 3.7 µM -1% | [4]; at 11.0 µM -10% | [4]; at 33.0 µM 13% | [5]; at 1.2 µM 9% | [5]; at 3.7 µM 15% | [5]; [17] 57% | [5]; at 11.0 µM 21% | [6]; at 1.2 µM -18% | [6]; at 3.7 µM -10% | [6]; [17] -4% | [6]; at 11.0 µM -13% | [6]; at 33.0 µM 7% | [6]; at 50.0 µM 66.8% | [7]; at 1.2 µM 3% | [7]; at 3.7 µM 3% | [7]; at 11.0 µM 4% | [7]; at 33.0 µM 23% | [8]; [17] 1% | [9]; at 1.2 µM -8% | [9]; at 3.7 µM 1% | [9]; at 11.0 µM 3% | [9]; at 33.0 µM 11% | [10]; [17] -1% | [10]; at 50.0 µM 64% | [11]; at 1.2 µM 5% | [11]; at 3.7 µM 7% | [11]; [17] 12% | [11]; at 11.0 µM -13% | [11]; at 33.0 µM 4% | [12]; at 1.2 µM 3% | [12]; at 3.7 µM -3% | [12]; at 11.0 µM 17% | [12]; at 33.0 µM 20% | [13]; at 1.2 µM 22% | [13]; at 3.7 µM 15% | [13]; at 11.0 µM 20% | [13]; at 33.0 µM 17% | [14]; at 1.2 µM -9% | [14]; at 3.7 µM -11% | [14]; at 11.0 µM -9% | [14]; at 33.0 µM 11% | [15]; [17] 19% | [16]; at 1.2 µM -11% | [16]; at 3.7 µM -5% | [16]; at 11.0 µM 0% | [16]; at 33.0 µM 23%
